Laboratory results: PubChem BioAssay AID2279 (Southern Research Specialized Biocontainment Screening …, 2010)
Entries with a potency or affinity are not part of this list. Activity calls are given as the source filed them. No rule for the calls is given here.

Assay: HIV-1 Env-mediated cell fusion inhibitors, dose response, CCR5-tropic Env (AID 2279)
Details: CCR5-tropic HIV-1 Env, reporter read-out; series mostly up to 50 µM; inhibition: at the top concentration

inhibition, inactive:
CCc1oc2ccccc2c1C(=O)c1cc(Br)c(O)c(Br)c1 31%, Cc1cn2c(N)c(C=C3C=C(Cl)C(=O)C(Cl)=C3)c(=O)nc2s1 12.1%, CCOc1cc(/C=N/N=C2/NC(=O)C(CC(=O)O)S2)ccc1OCc1ccc(Cl)cc1 (centres undefined) 10.5%, Cc1cc(N2C(=O)C(O)=C(C(=O)c3cc4ccccc4o3)C2c2ccc(Cl)cc2)no1 (centres undefined) 32.2%, COc1ccc2c(c1)cc(C(=O)N/N=C/c1c(O)c(C(=O)O)cc3ccccc13)n2C 4.15%, CCOc1cc(/C=N/N=C2/NC(=O)C(CC(=O)O)S2)ccc1OCc1ccc(Cl)cc1Cl (centres undefined) 21.9%, COc1ccc(-c2cc(-c3ccc(Cl)cc3)c(C#N)c(SCC(=O)O)n2)cc1 28.1%, COc1ccc(OC)c(/C=C2\SC(=S)N(NS(=O)(=O)c3ccc(C)cc3)C2=O)c1 4.7%, O=C(O)c1ccc(NS(=O)(=O)c2ccc3c(c2)C2C=CCC2C(c2ccccc2F)N3)cc1 (centres undefined) 1.73%, O=C(O)CCN1C(=O)/C(=C\c2cccc(OCC(=O)Nc3ccc(Cl)cc3)c2)SC1=S 1.86%, COc1cc(/C=C2/C(=O)NN(c3ccc(Cl)cc3)C2=O)ccc1OC(=O)c1ccco1 0.91%, O=C1NN(c2ccc(Cl)c(Cl)c2)C(=O)/C1=C/c1ccc(-c2ccccc2C(=O)O)o1 -10.8%, O=C(O)c1[nH]c2ccccc2c1C(c1cc(Br)ccc1O)c1c(C(=O)O)[nH]c2ccccc12 -15.4%, Cc1cc(C)cc(-n2cccc2/C=C2/C(=N)N3C(=NC2=O)SN=C3S(C)(=O)=O)c1 4.76%, O=C(O)COc1ccccc1/C=N/NC(=O)CSc1nnc(SCc2cccc3ccccc23)s1 -0.33%, CCCCCC(=O)Cc1cc(O)cc2c1C(=O)Oc1cc(O)c(C(=O)O)c(CCCCC)c1O2 28.4%, O=C(O)CN1C(=O)/C(=C\c2cccc(OCc3ccc(Cl)cc3Cl)c2)SC1=S 22.3%, CC1=C(C#N)C(=O)NC(=O)/C1=C\c1ccc(-c2cc(C)c(C)cc2[N+](=O)[O-])o1 0.21%, O=C(O)c1ccc(Cl)c(S(=O)(=O)Nc2ccccc2C(=O)Nc2ccc(Cl)cc2)c1 -12.6%, CSc1nc(SCC(=O)O)c2sc3nc(-c4ccccc4)c4c(c3c2n1)CCC4 23.1%, O=C(CN1C(=O)S/C(=C\C=C\c2ccccc2)C1=O)Nc1ccccc1C(=O)O 0.8%, Cc1c(CCC(=O)O)c(=O)oc2c(C)c3occ(-c4ccc(Cl)cc4)c3cc12 11.6%, Cc1c(CCC(=O)O)c(=O)oc2c(C)c3occ(-c4ccc(Br)cc4)c3cc12 4.8%, CCCOc1ccc(C(=O)NNC(=S)NC(=O)c2cc(-c3ccc(Cl)cc3)nc3ccccc23)cc1 -2.5%, O=C(O)CSc1cc(C(=O)c2ccccc2O)cn2c(=O)c3c4c(sc3nc12)CCCC4 -1.15%, CCS(=O)(=O)C1=NN2C(=N)/C(=C\c3ccc(OCCOc4cccc(OC)c4)c(OC)c3)C(=O)N=C2S1 6.77%, COc1cccc(-c2nc(SCC(=O)Nc3nc(-c4ccccc4)c(C)s3)[nH]c(=O)c2C#N)c1 -9.79%, CCC(C)(C)C1CCc2c(sc(NC(=O)c3ccccc3C(=O)O)c2C#N)C1 (centres undefined) -10.8% [at 25 µM], N#Cc1c(-c2ccccc2)nc(SCc2cccc(Cl)c2)[nH]c1=O -9.74%, O=C(O)c1ccc(Nc2nc(-c3cc4ccccc4oc3=O)cs2)cc1O -11.2%, N#Cc1c(-c2cccs2)nc(SCc2ccc(Cl)cc2)[nH]c1=O 17.8%, COc1cc(/C=C2\C(=N)N3N=C(S(C)(=O)=O)SC3=NC2=O)cc(OC)c1OCCOc1ccc(C)cc1 4.2%, COc1ccc(-c2nn(-c3ccccc3)cc2/C=C\C(=O)Nc2ccc(C(=O)O)cc2)cc1 31.8%, CCOc1cc(/C=C2\C(=N)N3N=C(S(C)(=O)=O)SC3=NC2=O)ccc1OCCOc1cccc(OC)c1 5.44%
